Sampled rows, rich in hits. Any-hit rate of the full collection: about 5.8%.
SW480 rerep: A quantitative high throughput screen for small molecules that induce DNA re-replication in SW480 colon adenocarcinoma cells; SW480 DNA re-replication, Hoechst DNA content imaging, 48 h; Potency, µM (titrated, usually from 46.1 µM), inactives show at the top dose re-replication activation, actives largely listed as activators; hit rate 1.8% among 340,000; also: % of control where 0% means no effect; nearly all actives have a fitted effect of over 55% in size
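DNA re-replication was detected as more nuclei of elevated Hoechst intensity after 48 hr exposure to compound (23 nL pinned per well of 250 cells).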
12-LOX inh: Primary qHTS assay for inhibitors of human arachidonate 12S-lipoxygenase (ALOX12): Round 2 | Polyunsaturated fatty acid lipoxygenase ALOX12 (Homo sapiens), P18054 | purified 12hLO, xylenol orange hydroperoxide absorbance | Potency, µM (titrated, usually from 108 µM), without a hit: at the highest dose activity change, negative = inhibition, hits mostly inhibitors | hit rate 1.1% among 580,000 | AID 1671190, 2021; also: % is scaled to controls: 0 for no effect and ±100 for the full control effect
Target sequence (P18054 whole entry, looked up): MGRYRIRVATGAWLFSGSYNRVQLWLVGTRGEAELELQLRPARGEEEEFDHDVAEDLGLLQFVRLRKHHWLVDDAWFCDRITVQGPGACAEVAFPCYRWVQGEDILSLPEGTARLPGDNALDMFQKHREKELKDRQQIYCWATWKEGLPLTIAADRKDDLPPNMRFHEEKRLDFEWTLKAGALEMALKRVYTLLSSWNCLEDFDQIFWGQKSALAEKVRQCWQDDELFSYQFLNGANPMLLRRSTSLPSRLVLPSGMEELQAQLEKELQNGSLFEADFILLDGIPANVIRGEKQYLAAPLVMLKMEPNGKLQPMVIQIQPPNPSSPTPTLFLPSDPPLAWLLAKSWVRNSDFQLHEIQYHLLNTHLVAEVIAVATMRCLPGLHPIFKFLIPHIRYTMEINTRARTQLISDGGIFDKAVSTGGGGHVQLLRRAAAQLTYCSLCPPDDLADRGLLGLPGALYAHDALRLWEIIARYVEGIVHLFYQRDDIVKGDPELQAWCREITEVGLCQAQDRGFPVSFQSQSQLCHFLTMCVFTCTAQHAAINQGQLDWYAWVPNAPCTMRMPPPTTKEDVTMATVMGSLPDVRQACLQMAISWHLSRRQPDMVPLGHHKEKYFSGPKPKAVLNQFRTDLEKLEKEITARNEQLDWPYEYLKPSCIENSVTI
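Purified human 12hLO at 150 nM in 25 mM Hepes, 0.01% Triton X-100, pH 7.0, preincubated 15 min at room temperature with compound. Reaction started with 40 uM arachidonic acid, 30 min at room temperature. Hydroperoxide measured by Fe-xylenol orange, 573/405 nm absorbance ratio.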
KB-3-1 tox: qHTS assay for MDR1-selective chemotherapeutics: Primary screen using the parental adenocarcinoma cell KB-3-1. hit rate 1.4% among 400,000. Potency, µM (top dose mostly 46.1 µM), actives largely listed as cytotoxic. KB-3-1 viability, CellTiter-Glo ATP luminescence, 72 h; also: % is scaled to controls: 0 for no effect and ±100 for the full control effect; nearly all actives have a fitted effect of over 60% in size
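Cytotoxicity measured as CellTiter-Glo luminescence after 72 h at 37 C. Compound titrations were pinned onto drug-naive KB-3-1 parental adenocarcinoma cells grown in DMEM with 10% FBS, and normalized data fitted to concentration-response curves.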
MCF10A rereplic: A quantitative high throughput screen for small molecules that induce DNA re-replication in MCF 10a normal breast cells | hit rate 2.9% among 350,000 | MCF 10A DNA re-replication, Hoechst nuclear intensity, 48 h | Potency, µM (titrated, usually from 46.1 µM), for the others: at the top dose activity, positive = re-replication, usual class: activators | AID 624296, 2012; also: % of control where 0% means no effect; nearly all actives have a fitted effect of over 50% in size
KB-V1 cytotox: qHTS assay for MDR1-selective chemotherapeutics: Primary screen using the drug-selected MDR subline cells KB-V1; KB-V1 MDR cells viability, CellTiter-Glo, 72 h; Potency, µM (titrated, usually from 46.1 µM), most hits filed as cytotoxic; hit rate 3.4% among 400,000; AID 1347076, 2019; also: % is scaled to controls: 0 for no effect and ±100 for the full control effect; nearly all actives have a fitted effect of over 60% in size
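KB-V1 cells (P-gp-expressing MDR subline of KB-3-1) in phenol-red-free DMEM with 10% FBS were exposed to library compounds over a concentration series for 72 h at 37 degrees C. Viability read by CellTiter-Glo luminescence; concentration-effect curves fitted after normalization.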
PINK1 modulator: A Quantitative High throughput Screen to Identify Chemical Modulators of PINK1 Expression | hit rate 0.2% among 410,000 | Potency, µM (highest dose often 76.6 µM), for inactives: at the top dose activation (PINK1 increase), hits mostly activators | AID 624263, 2012 | PINK1 immunofluorescence, high-content cytometry, 24 h; active = well fitted activation curve with a large enough effect; inconclusive = small, poorly fitted or top-dose-only effect; cell line not stated here; also: % of control where 0% means no effect; nearly all actives have a fitted effect of over 65% in size
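Stable cell line treated 24 h with compounds at 5 concentrations (CCCP controls), then fixed and immunostained for PINK1 plus nuclear and cell stains; PINK1 immunofluorescence quantified by laser-scanning microplate cytometry.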
Active calls of the source: *; i = inactive; u = inconclusive; x = no result shown; [ ] = another dose, or the depositor's remark. Unless noted, calls follow the shape of the dose curve; as a rule, active = well fitted curve in the direction sought with a large enough effect; inconclusive = small, poorly fitted or top-dose-only effect, or another doubt; inactive = no such curve, though single readings can be large; an effect the other way counts as inactive or inconclusive. Potency is read from the fitted curve at half-maximal effect.

SMILES	SW480 rerep	12-LOX inh	KB-3-1 tox	MCF10A rereplic	KB-V1 cytotox	PINK1 modulator
CC(=O)Oc1ccc2c(C)c(CCC(=O)NCc3nc(-c4ccccc4)no3)c(=O)oc2c1	x	-3%	x	x	x	x
CCOC(=O)c1c(NC(=S)NCCc2ccccc2)sc2c1CC(C(C)C)OC2 (stereo unspecified)	-41%	u	i	13%	21µM*	18%
O=C(CC(=O)Nc1ccc(Br)cc1)Nc1ccc(Br)cc1	-15%	0%	i	-7%	i	1%
N#CNC(=Nc1ccc(F)cc1)SCc1ccccc1	3.7µM*	12%	i	u	i	1%
COc1ccc(C(C)NC(=O)CCOc2ccc(Cl)cc2)cc1F (stereo unspecified)	x	3%	x	x	x	x
O=C(c1ccco1)N1CCN(c2nc(C(F)(F)F)nc3c2nnn3Cc2ccccc2)CC1	17%	-4%	u	16%	2.3µM*	2%[38.3 µM]
O=C(NCc1ccccn1)C1CCCN(S(=O)(=O)c2cc(Cl)ccc2Cl)C1 (stereo unspecified)	u	x	u	0.73µM*	0.73µM*	1%
Cc1ccc(NC(=O)CCNC(=O)c2ccc([N+](=O)[O-])cc2)cc1C	2%	-3%	i	2%	i	-1%
CCc1cccc(NC(=O)Cc2ccc(OC)c(OC)c2)c1	-6%	-4%	u	13%	16µM*	-1%
CCOC(=O)C1=C(C)N=C2SC=C(CC(=O)N3CCC(C)CC3)N2C1c1ccccc1F (stereo unspecified)	x	70%	x	x	x	x
COc1cc(O)oc1C=Nc1ccc(C(=O)O)cc1	-4%	-19%	u	-4%	23µM*	2%
CCOc1cc(CNC(=O)c2ncoc2-c2ccc(OC)cc2)cc(OCC)c1OCC	x	0%	x	x	x	x
CC(C)(CNC(=O)c1cc(-c2ccc(Cl)cc2)on1)N1CCOCC1	x	8%	x	x	x	x
CCCN(CC(=O)Nc1ccccc1C(=O)c1ccccc1)Cc1nnc(-c2ccco2)o1	x	-2%	x	x	x	x
O=C1/C(=C/c2cccnc2)CCC/C1=C\c1cccnc1	1.3µM*	-13%	u	1.2µM*	3.3µM*	-2%
CNc1nc2c(c(=O)n(C)c(=O)n2C)n1Cc1ccccc1	-1%	0%	i	2%	i	0%
CCOc1ncccc1C(=O)Nc1ccc(C)c(S(=O)(=O)N2CCCCCC2)c1	-15%	50%	u	9.2µM*	u	2%
Cc1ccc2c(c1)N(CC(=O)N(Cc1ccc3c(c1)OCO3)CC1CCCO1)C(=O)C(C)O2 (stereo unspecified)	0%	u	i	1%	8.2µM*	-6%[38.3 µM]
Cc1ccc(C(=O)Nc2ncc(Cc3ccccc3)s2)o1	-20%	-23%	3.5µM*	u	i	x
O=C(CCc1ncc(-c2ccccc2F)o1)N1CCN(S(=O)(=O)c2ccccc2Cl)CC1	x	-4%	x	x	x	x
Cc1c2ccccc2c(C)c2c1ccc1ccccc12	1.8µM*	4%	i	u	i	6%
O=C(Nc1ccc(N2CCOCC2)cc1)Nc1ccc(Cl)c(Cl)c1	0%	u	u	-5%	18µM*	10%[38.3 µM]
COc1cccc(-c2nnc3n2N=C(c2cc(OC)ccc2OC)CS3)c1	-3%	-14%	i	u	i	-1%
COc1ccc(/C=C/C(=O)c2ccccc2)cc1COc1ccc(F)cc1	u	19%	i	u	u	17%[38.3 µM]
COc1ccc(-c2nc(CSC(C)C(=O)NC(C)(C)C)co2)cc1 (stereo unspecified)	x	7%	x	x	x	x
SMILES	SW480 rerep	12-LOX inh	KB-3-1 tox	MCF10A rereplic	KB-V1 cytotox	PINK1 modulator
CC(=O)N1CCCc2ccc(NS(=O)(=O)c3ccccc3)cc21	6.5µM*	3%	i	20%	u	0%
COc1cccc(-c2ccc(NC(=O)C3CCCN(Cc4cc(C(C)C)n[nH]4)C3)cc2)c1 (stereo unspecified)	x	14%	x	x	x	x
Nc1nc(Br)c2c(F)cccc2c1-c1ccc(Cl)cc1	21µM*	-6%	i	7.3µM*	i	-1%[38.3 µM]
CCN(CC)c1ccc2cc(C#N)c(=O)oc2c1	1%	18%	i	9%	i	u
C=CCn1c(-c2ccc(S(=O)(=O)N3CCOCC3)cc2)csc1=Nc1ccccc1	-5%	-23%	u	u	i	-2%
CC(C)Cc1ccc(-c2cnc(CCC(=O)NC3=NCCS3)o2)cc1	x	0%	x	x	x	x
CCCn1c(=NC(=O)c2ccco2)c(C(=O)OCC)cc2c(=O)n3ccccc3nc21	-2%	-14%	i	-14%	i	x
CCCC(=O)O[C@]1(C(=O)CCl)[C@@H](C)C[C@H]2[C@@H]3CCC4=CC(=O)C=C[C@]4(C)[C@@]3(F)C(=O)C[C@@]21C	-3%	-7%	i	u	13µM*	5%
Cc1ccc(CN(C)C(=O)c2ccccc2Oc2ccccc2)o1	u	-10%	i	7%	21µM*	-4%
CCCn1c(N)c(C(=O)CSc2ncn[nH]2)c(=O)n(C)c1=O	-4%	39%	i	-2%	i	1%
COc1ccc(S(=O)(=O)N2CC(=O)Nc3ccccc32)cc1Cl	-2%	6.3µM*	i	u	i	0%
Cn1c(=O)oc2cc(S(=O)(=O)N3CCC(C(=O)N4CCN(c5cccc(Cl)c5)CC4)CC3)ccc21	x	-16%	i	x	i	4%
CCOc1ccc(/C=N/OCC(=O)Nc2ccc(OCc3ccccc3)cc2)cc1OC	-13%	-13%	i	u	u	-1%
CCOCCCNC(=O)c1ccc2c(c1)N(CC)C(=O)c1ccccc1S2=O (stereo unspecified)	5%	-14%	u	6%	18µM*	3%
CCOC(=O)CSc1nc2cc(OCC)ccc2cc1C#N	-7%	-20%	i	10%	i	x
COc1ccc(NC(=O)CSc2nnc(-c3ccccn3)n2N)cc1Cl	-6%	-1%	i	2%	16µM*	-3%[38.3 µM]
COC(=O)C1C2CCC(C2)C1C(=O)OCC(=O)c1ccc(Cl)cc1 (stereo unspecified)	x	3%	x	x	x	x
